In paper PMC11006913 one finds binding signal data, which are given here for six sequences.

Substitutions are numbered along the chain they refer to.

What all share (experiment): PBM; 200 nM protein, PBS
Details in all cases: dsDNA, one strand shown

Test [1] addresses SHOX (Homo sapiens, UniProt O15266 103-189).
The target of test [2] is HOXB6 (Homo sapiens, UniProt P17509 132-218, K202E).
The target in test [3] is SHOX (Homo sapiens, UniProt O15266 103-189, R173C).
The target of test [4] is HOXB6 (Homo sapiens, UniProt P17509 132-218).
For test [5], the target named is HOXA2 (Homo sapiens, UniProt O43364 129-215, R185T).
The target in test [6] is HOXA2 (Homo sapiens, UniProt O43364 129-215, R185K).
In test [7] the target is HOXA2 (Homo sapiens, UniProt O43364 129-215, Y150S).
For test [8], the target named is HOXA2 (Homo sapiens, UniProt O43364 129-215).
Test [9] deals with T1, PAX4 (Homo sapiens, UniProt O43316 9-242, R200K).
T1 sequence: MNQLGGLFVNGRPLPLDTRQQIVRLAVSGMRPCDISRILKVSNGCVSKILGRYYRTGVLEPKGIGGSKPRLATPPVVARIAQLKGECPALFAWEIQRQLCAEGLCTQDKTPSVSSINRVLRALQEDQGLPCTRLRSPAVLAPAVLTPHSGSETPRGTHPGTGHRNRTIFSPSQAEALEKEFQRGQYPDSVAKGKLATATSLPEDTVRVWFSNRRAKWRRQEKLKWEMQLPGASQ

Test [10] concerns the target T2, PAX4 (Homo sapiens, UniProt O43316 9-242).
T2 sequence: T1 sequence with K192R

Test [11] concerns the target ALX3 (Homo sapiens, UniProt O95076 139-225, N203Q).
Test [12] addresses T3, PAX4 (Homo sapiens, UniProt O43316 9-242, R200Q).
T3 sequence: T1 sequence with K192Q

The target of test [13] is T4, PAX4 (Homo sapiens, UniProt O43316 9-242, F177V).
T4 sequence: T1 sequence with F169V, K192R

For test [14], the target named is ALX3 (Homo sapiens, UniProt O95076 139-225).
For test [15], the target named is T5, PAX4 (Homo sapiens, UniProt O43316 9-242, F177Y).
T5 sequence: T1 sequence with F169Y, K192R

Test [16] deals with ALX3 (Homo sapiens, UniProt O95076 139-225, L168Q).
In test [17] the target is ALX3 (Homo sapiens, UniProt O95076 139-225, L168V).
Test [18] addresses T6, PAX4 (Homo sapiens, UniProt O43316 9-242, R227W).
T6 sequence: T1 sequence with K192R, R219W

Test [19] addresses ALX3 (Homo sapiens, UniProt O95076 139-225, N203S).
Test [20] has as its target ALX4 (Homo sapiens, UniProt Q9H161 200-286).
Test [21] deals with ALX4 (Homo sapiens, UniProt Q9H161 200-286, Q225E).
Test [22] has as its target ALX1 (Homo sapiens, UniProt Q15699 118-204, L144V).
In test [23] the target is ALX1 (Homo sapiens, UniProt Q15699 118-204, L144R).
Test [24] addresses VAX1 (Homo sapiens, UniProt Q5SQQ9 86-172).
The target in test [25] is VAX1 (Homo sapiens, UniProt Q5SQQ9 86-172, T142I).
The target of test [26] is ALX1 (Homo sapiens, UniProt Q15699 118-204).
Test [27] deals with VAX1 (Homo sapiens, UniProt Q5SQQ9 86-172, K157R).
Test [28] deals with MSX2 (Homo sapiens, UniProt P35548 130-214, R199I).
Test [29] addresses MSX2 (Homo sapiens, UniProt P35548 130-214).
The target of test [30] is MSX2 (Homo sapiens, UniProt P35548 130-214, F161Y).
Test [31] has as its target HOXB9 (Homo sapiens, UniProt P17482 171-250).
The target in test [32] is HOXB9 (Homo sapiens, UniProt P17482 171-250, R186Q).
Chain of HOXB9 (Homo sapiens, UniProt P17482 171-250, R186Q) (P17482 171-250 R186Q): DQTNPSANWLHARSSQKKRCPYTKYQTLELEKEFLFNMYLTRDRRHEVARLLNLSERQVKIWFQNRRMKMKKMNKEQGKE

Chain of SHOX (Homo sapiens, UniProt O15266 103-189, R173C) (O15266 103-189 R173C): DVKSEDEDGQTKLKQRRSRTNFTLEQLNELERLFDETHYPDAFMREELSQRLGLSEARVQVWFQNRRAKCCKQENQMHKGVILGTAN
Chain of SHOX (Homo sapiens, UniProt O15266 103-189) (O15266 103-189): as the sequence (O15266 103-189 R173C) above, with C71R counted along it
Chain of ALX1 (Homo sapiens, UniProt Q15699 118-204, L144R) (Q15699 118-204 L144R): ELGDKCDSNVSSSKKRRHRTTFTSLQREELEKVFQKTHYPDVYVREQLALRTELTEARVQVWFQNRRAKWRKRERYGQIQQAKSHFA
Chain of ALX1 (Homo sapiens, UniProt Q15699 118-204) (Q15699 118-204): as the sequence (Q15699 118-204 L144R) above, with R27L counted along it
Chain of ALX1 (Homo sapiens, UniProt Q15699 118-204, L144V) (Q15699 118-204 L144V): as the sequence (Q15699 118-204 L144R) above, with R27V counted along it
Chain of VAX1 (Homo sapiens, UniProt Q5SQQ9 86-172, K157R) (Q5SQQ9 86-172 K157R): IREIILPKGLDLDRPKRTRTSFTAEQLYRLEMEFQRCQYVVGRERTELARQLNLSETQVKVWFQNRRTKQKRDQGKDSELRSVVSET
Chain of HOXB6 (Homo sapiens, UniProt P17509 132-218, K202E) (P17509 132-218 K202E): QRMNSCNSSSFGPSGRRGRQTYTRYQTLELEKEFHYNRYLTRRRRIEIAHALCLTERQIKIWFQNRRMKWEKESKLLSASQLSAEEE
Chain of ALX3 (Homo sapiens, UniProt O95076 139-225, L168Q) (O95076 139-225 L168Q): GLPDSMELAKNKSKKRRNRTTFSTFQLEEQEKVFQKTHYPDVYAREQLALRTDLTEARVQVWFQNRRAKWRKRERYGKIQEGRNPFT
Chain of VAX1 (Homo sapiens, UniProt Q5SQQ9 86-172) (Q5SQQ9 86-172): as the sequence (Q5SQQ9 86-172 K157R) above, with R72K counted along it
Chain of HOXA2 (Homo sapiens, UniProt O43364 129-215, Y150S) (O43364 129-215 Y150S): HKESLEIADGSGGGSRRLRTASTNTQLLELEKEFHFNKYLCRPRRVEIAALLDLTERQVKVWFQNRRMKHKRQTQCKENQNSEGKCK
Chain of HOXB9 (Homo sapiens, UniProt P17482 171-250) (P17482 171-250): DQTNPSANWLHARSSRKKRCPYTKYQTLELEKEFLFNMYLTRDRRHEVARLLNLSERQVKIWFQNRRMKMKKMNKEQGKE
Chain of MSX2 (Homo sapiens, UniProt P35548 130-214, F161Y) (P35548 130-214 F161Y): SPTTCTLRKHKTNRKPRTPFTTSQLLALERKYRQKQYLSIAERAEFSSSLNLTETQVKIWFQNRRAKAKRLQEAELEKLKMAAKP
Chain of HOXB6 (Homo sapiens, UniProt P17509 132-218) (P17509 132-218): as the sequence (P17509 132-218 K202E) above, with E71K counted along it
Chain of HOXA2 (Homo sapiens, UniProt O43364 129-215, R185K) (O43364 129-215 R185K): as the sequence (O43364 129-215 Y150S) above, with S22Y, R57K counted along it
Chain of VAX1 (Homo sapiens, UniProt Q5SQQ9 86-172, T142I) (Q5SQQ9 86-172 T142I): as the sequence (Q5SQQ9 86-172 K157R) above, with T57I, R72K counted along it
Chain of ALX3 (Homo sapiens, UniProt O95076 139-225, N203Q) (O95076 139-225 N203Q): as the sequence (O95076 139-225 L168Q) above, with Q30L, N65Q counted along it
Chain of ALX4 (Homo sapiens, UniProt Q9H161 200-286) (Q9H161 200-286): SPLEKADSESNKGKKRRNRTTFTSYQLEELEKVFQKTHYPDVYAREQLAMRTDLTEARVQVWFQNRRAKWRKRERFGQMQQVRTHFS
Chain of MSX2 (Homo sapiens, UniProt P35548 130-214) (P35548 130-214): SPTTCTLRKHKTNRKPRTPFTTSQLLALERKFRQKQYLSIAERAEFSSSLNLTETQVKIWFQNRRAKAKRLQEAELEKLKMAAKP
Chain of HOXA2 (Homo sapiens, UniProt O43364 129-215, R185T) (O43364 129-215 R185T): as the sequence (O43364 129-215 Y150S) above, with S22Y, R57T counted along it
Chain of ALX3 (Homo sapiens, UniProt O95076 139-225, N203S) (O95076 139-225 N203S): as the sequence (O95076 139-225 L168Q) above, with Q30L, N65S counted along it
Chain of ALX3 (Homo sapiens, UniProt O95076 139-225) (O95076 139-225): as the sequence (O95076 139-225 L168Q) above, with Q30L counted along it
Chain of ALX3 (Homo sapiens, UniProt O95076 139-225, L168V) (O95076 139-225 L168V): as the sequence (O95076 139-225 L168Q) above, with Q30V counted along it
Chain of MSX2 (Homo sapiens, UniProt P35548 130-214, R199I) (P35548 130-214 R199I): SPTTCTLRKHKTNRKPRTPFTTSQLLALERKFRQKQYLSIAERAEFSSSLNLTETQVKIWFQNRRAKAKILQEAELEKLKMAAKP
Chain of HOXA2 (Homo sapiens, UniProt O43364 129-215) (O43364 129-215): as the sequence (O43364 129-215 Y150S) above, with S22Y counted along it
Chain of ALX4 (Homo sapiens, UniProt Q9H161 200-286, Q225E) (Q9H161 200-286 Q225E): as the sequence (Q9H161 200-286) above, with Q26E counted along it

With GCAGAGCC, the binding signal is 7.11 upbm affinity estimate (log intensity, higher = more binding, comparable within an allelic series) in test [1]; 8.95 upbm affinity estimate (log intensity, higher = more binding, comparable within an allelic series) in test [2]; 7.16 upbm affinity estimate (log intensity, higher = more binding, comparable within an allelic series) in test [3]; 8.72 upbm affinity estimate (log intensity, higher = more binding, comparable within an allelic series) in test [4].

Take CGCCCGAC: the binding signal in [1] was 7.09 upbm affinity estimate (log intensity, higher = more binding, comparable within an allelic series); in test [5] it was 7.5 upbm affinity estimate (log intensity, higher = more binding, comparable within an allelic series); in [3], 7.2 upbm affinity estimate (log intensity, higher = more binding, comparable within an allelic series); in [6], 10.3 upbm affinity estimate (log intensity, higher = more binding, comparable within an allelic series); in test [7], 10.6 upbm affinity estimate (log intensity, higher = more binding, comparable within an allelic series); in test [8], 7.16 upbm affinity estimate (log intensity, higher = more binding, comparable within an allelic series).

With CGCCGAGC, the binding signal is 7.14 upbm affinity estimate (log intensity, higher = more binding, comparable within an allelic series) in test [1]; 9.36 upbm affinity estimate (log intensity, higher = more binding, comparable within an allelic series) in test [9]; 9.47 upbm affinity estimate (log intensity, higher = more binding, comparable within an allelic series) in test [10]; 7.72 upbm affinity estimate (log intensity, higher = more binding, comparable within an allelic series) in [11]; 9.48 upbm affinity estimate (log intensity, higher = more binding, comparable within an allelic series) in [12]; 7.23 upbm affinity estimate (log intensity, higher = more binding, comparable within an allelic series) in [3]. Also, the binding signal is 9.31 upbm affinity estimate (log intensity, higher = more binding, comparable within an allelic series) in test [13]; 7.76 upbm affinity estimate (log intensity, higher = more binding, comparable within an allelic series) in test [14]; 9.32 upbm affinity estimate (log intensity, higher = more binding, comparable within an allelic series) in test [15]; 7.81 upbm affinity estimate (log intensity, higher = more binding, comparable within an allelic series) in test [16]; 7.74 upbm affinity estimate (log intensity, higher = more binding, comparable within an allelic series) in [17]; 9.41 upbm affinity estimate (log intensity, higher = more binding, comparable within an allelic series) in test [18]. The binding signal in test [19] was 7.79 upbm affinity estimate (log intensity, higher = more binding, comparable within an allelic series).

On to CCACCCGG, for which the binding signal in test [1] was 7.19 upbm affinity estimate (log intensity, higher = more binding, comparable within an allelic series); in test [20], 8.21 upbm affinity estimate (log intensity, higher = more binding, comparable within an allelic series); in [21], 8.29 upbm affinity estimate (log intensity, higher = more binding, comparable within an allelic series); in test [22], 6.62 upbm affinity estimate (log intensity, higher = more binding, comparable within an allelic series); in test [3], 7.17 upbm affinity estimate (log intensity, higher = more binding, comparable within an allelic series); in [23], 6.65 upbm affinity estimate (log intensity, higher = more binding, comparable within an allelic series). The binding signal in test [24] is 7.3 upbm affinity estimate (log intensity, higher = more binding, comparable within an allelic series); in test [25] it was 7 upbm affinity estimate (log intensity, higher = more binding, comparable within an allelic series); in test [26], 6.35 upbm affinity estimate (log intensity, higher = more binding, comparable within an allelic series); in test [27] it was 7.13 upbm affinity estimate (log intensity, higher = more binding, comparable within an allelic series).

As for CGGACAGC, the binding signal in [1] is 7.13 upbm affinity estimate (log intensity, higher = more binding, comparable within an allelic series); in [9], 9.47 upbm affinity estimate (log intensity, higher = more binding, comparable within an allelic series); in [10], 9.43 upbm affinity estimate (log intensity, higher = more binding, comparable within an allelic series); in test [28] it was 9.52 upbm affinity estimate (log intensity, higher = more binding, comparable within an allelic series); in test [22] it was 6.29 upbm affinity estimate (log intensity, higher = more binding, comparable within an allelic series); in [12] it was 9.47 upbm affinity estimate (log intensity, higher = more binding, comparable within an allelic series). In addition, the binding signal in test [3] was 7.17 upbm affinity estimate (log intensity, higher = more binding, comparable within an allelic series); in [23], 6.43 upbm affinity estimate (log intensity, higher = more binding, comparable within an allelic series); in [13], 9.4 upbm affinity estimate (log intensity, higher = more binding, comparable within an allelic series); in test [29] it was 9.55 upbm affinity estimate (log intensity, higher = more binding, comparable within an allelic series); in [15], 9.46 upbm affinity estimate (log intensity, higher = more binding, comparable within an allelic series); in test [30], 9.53 upbm affinity estimate (log intensity, higher = more binding, comparable within an allelic series). Moreover, the binding signal in [18] is 9.46 upbm affinity estimate (log intensity, higher = more binding, comparable within an allelic series); in [26], 6.5 upbm affinity estimate (log intensity, higher = more binding, comparable within an allelic series).

With AATTAGGA, the binding signal in test [1] is 11.4 upbm affinity estimate (log intensity, higher = more binding, comparable within an allelic series); in [31], 10.3 upbm affinity estimate (log intensity, higher = more binding, comparable within an allelic series); in test [3], 9.06 upbm affinity estimate (log intensity, higher = more binding, comparable within an allelic series); in [32], 10.2 upbm affinity estimate (log intensity, higher = more binding, comparable within an allelic series).
